Inhibition data for 52 compounds are collected here from ChEMBL document CHEMBL4808148, “HDAC6 screening dataset using tau-based substrate in an enzymatic assay yields selective inhibitors and activators” (2021).

About 390 (7%) of roughly 5,600 compounds showed an effect of 50% or more. The sample holds strong results, similar compounds and a random draw of the others, so the mix is not that of the screen.

By inhibition is commonly meant the relative decrease from the control value, in per cent.

The target in this experiment is T1, Protein deacetylase HDAC6 (Homo sapiens) (UniProt Q9UBN7).
T1 sequence (whole entry): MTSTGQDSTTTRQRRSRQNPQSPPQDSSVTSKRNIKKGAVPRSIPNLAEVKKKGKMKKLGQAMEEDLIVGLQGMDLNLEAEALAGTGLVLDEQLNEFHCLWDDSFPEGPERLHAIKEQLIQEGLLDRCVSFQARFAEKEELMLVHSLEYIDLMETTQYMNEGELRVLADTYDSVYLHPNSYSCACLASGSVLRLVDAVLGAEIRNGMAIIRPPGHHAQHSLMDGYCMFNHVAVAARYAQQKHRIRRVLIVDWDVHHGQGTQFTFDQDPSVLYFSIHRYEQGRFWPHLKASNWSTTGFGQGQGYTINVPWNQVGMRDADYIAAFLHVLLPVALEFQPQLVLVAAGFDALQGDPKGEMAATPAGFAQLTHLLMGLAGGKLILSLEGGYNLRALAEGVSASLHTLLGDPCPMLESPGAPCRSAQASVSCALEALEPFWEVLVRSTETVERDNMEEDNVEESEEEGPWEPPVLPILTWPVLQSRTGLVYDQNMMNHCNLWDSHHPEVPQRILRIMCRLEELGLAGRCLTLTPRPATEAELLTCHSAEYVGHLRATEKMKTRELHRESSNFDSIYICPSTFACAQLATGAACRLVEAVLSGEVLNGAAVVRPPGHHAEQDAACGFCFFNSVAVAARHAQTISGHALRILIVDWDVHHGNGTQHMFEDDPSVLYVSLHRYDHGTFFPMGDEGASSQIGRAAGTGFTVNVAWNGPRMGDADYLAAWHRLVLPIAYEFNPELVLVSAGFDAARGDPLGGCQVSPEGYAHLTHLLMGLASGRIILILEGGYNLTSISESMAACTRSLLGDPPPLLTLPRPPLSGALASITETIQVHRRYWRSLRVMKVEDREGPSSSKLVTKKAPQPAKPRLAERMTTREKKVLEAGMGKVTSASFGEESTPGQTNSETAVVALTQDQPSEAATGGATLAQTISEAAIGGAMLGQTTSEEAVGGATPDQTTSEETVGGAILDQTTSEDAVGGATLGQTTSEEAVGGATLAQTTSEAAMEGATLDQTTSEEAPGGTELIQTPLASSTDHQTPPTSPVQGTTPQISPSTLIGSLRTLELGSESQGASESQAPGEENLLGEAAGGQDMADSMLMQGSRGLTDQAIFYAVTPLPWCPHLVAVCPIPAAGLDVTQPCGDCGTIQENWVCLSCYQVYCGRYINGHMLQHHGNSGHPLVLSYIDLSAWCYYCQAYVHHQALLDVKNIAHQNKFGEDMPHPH
The following applies: at 10 µM.
For `CCCCCCCCCCCCCCCC(=O)NCCO`, the inhibition worked out at 7.03%.
As for `Cc1ccc(NC(=O)c2ccc(CN3CCN(C)CC3)cc2)cc1Nc1nccc(-c2cccnc2)n1`, the inhibition was 36.3%.
In the case of `CCOC(=O)COc1ccc2c(=O)cc(-c3ccccc3)oc2c1`, the inhibition was 46.4%.
Regarding `C[N+]1(CCCCC[N+]2(C)CCCC2)CCCC1`, the inhibition is 1.14%.
On to `O=c1oc2ccccc2c(O)c1Cc1c(O)c2ccccc2oc1=O`, for which the inhibition worked out at -8.39%.
As for `N#C/C(=C\c1ccc(O)c(O)c1)C(=O)Nc1ccccc1`, the inhibition turned out to be 89%.
Take `O=c1cc(-c2ccccc2)oc2cc(O)c(O)c(O)c12`: the inhibition stood at 99.6%.
As to `CCCCCCCC[N+](C)(C)Cc1ccccc1`, the inhibition amounted to -8.69%.
With `O=C(NCC1CCCCN1)c1cc(OCC(F)(F)F)ccc1OCC(F)(F)F` (configuration not stated), the inhibition was found to be -2.24%.
The value for `O=c1sn(-c2cccc3ccccc23)c(=O)n1Cc1ccccc1` was 83.4%; that for `O=C(Nc1ccccc1)C12CC1/C(=N\O)c1ccccc1O2` (configuration not stated) was 16.1%.
Turning to `COc1cc2c(cc1-c1c(C)noc1C)ncc1[nH]c(=O)n([C@H](C)c3ccccn3)c12`, the inhibition came to 12.8%.
For the compound `CC(C(=O)O)c1ccc(C(=O)c2cccs2)cc1` (configuration not stated), the inhibition came to -7.49%.
For `Cc1cccc(/C=C/c2ccccc2)n1`, the inhibition was 100%.
For the compound `CC1=C(/C=C/C(C)=C/C=C/C(C)=C/C=C/C=C(C)/C=C/C=C(C)/C=C/C2=C(C)C(=O)[C@@H](O)CC2(C)C)C(C)(C)C[C@H](O)C1=O`, the inhibition turned out to be 10.4%.
For `CC(=O)N[C@@H](CSC/C=C(\C)CC/C=C(\C)CCC=C(C)C)C(=O)O`, the inhibition came to 19.5%.
Consider `CCCCC(=O)O[C@]1(C(=O)CO)CC[C@H]2[C@@H]3CCC4=CC(=O)CC[C@]4(C)[C@H]3[C@@H](O)C[C@@]21C`, for which the inhibition came out at 55.9%.
Take `O=C1C(Cl)=C(NCCN2CCOCC2)C(=O)c2ncccc21`: the inhibition came to -2.93%.
For `Cc1ccccc1/N=N/c1ccc(NC(=O)c2ccnn2C)c(C)c1`, the inhibition worked out at 36.7%.
On to `CCCCCCC[N+](CC)(CC)CCCCc1ccc(Cl)cc1`, for which the inhibition was 11%.
With `Oc1cc(O)cc(O)c1`, the inhibition was 18.2%.
In the case of `CC(C)(C)NC(=O)[C@@H]1C[C@@H]2CCCC[C@@H]2CN1C[C@@H](O)[C@H](Cc1ccccc1)NC(=O)[C@H](CC(N)=O)NC(=O)c1ccc2ccccc2n1` it was 2.2%; in that of `O=C(NO)c1ccc2[nH]c(=O)c(CCCc3ccccc3)nc2c1`, 99.2%.
Take `CO[C@@H]1[C@H](OC(=O)/C=C/C=C/C=C/C=C/C(=O)O)CC[C@]2(CO2)[C@H]1[C@@]1(C)O[C@@H]1CC=C(C)C`: the inhibition turned out to be 3.49%.
As to `Cc1csc2c(N[C@@H](C)CN3CCN(S(=O)(=O)c4ccc(Cl)c(Cl)c4)CC3)ncnc12`, the inhibition came to 7.29%.
`NC(=O)c1cccc(-c2cc(Nc3ccc(OC(F)(F)F)cc3)ncn2)c1`: the inhibition amounted to -8.36%.
In the case of `Cc1cccc(C)c1-n1c(=O)c2cnc(Nc3ccc(N4CCN(C)CC4)cc3)nc2n2c3ccccc3nc12`, the inhibition amounted to -1.49%.
Take `CCn1c(-c2nonc2N)nc2cnc(Oc3cccc(NC(=O)c4ccc(OCCN5CCOCC5)cc4)c3)cc21`: the inhibition was 7.09%.
In the case of `Cc1cn(C[C@H](N)C(=O)O)c(=O)n(Cc2ccsc2C(=O)O)c1=O` it was 14.3%; in that of `Nc1cc(Cl)c(N=C2NCCN2)c(Cl)c1`, 15.3%.
The value for `O=C(O)c1cc(O)c2c(Cl)cc(Cl)cc2n1` was 6.69%; that for `Clc1cccc(-n2nnnc2NCc2ccccc2Oc2ccccn2)c1Cl` was 0.62%; that for `Cc1c[nH]c(=O)n(CCCN2CCN(c3ccccc3OCC(F)(F)F)CC2)c1=O` was 19.2%.
Take `CCCCN1CCCC1CNC(=O)c1cc(C#N)c2ccccc2c1OC` (configuration not stated): the inhibition amounted to 6.77%.
As for `CC(O)(C(=O)Nc1ccc(S(=O)(=O)c2ccccc2)cc1)C(F)(F)F` (configuration not stated), the inhibition was found to be 8.38%.
`COc1cc2ncc(-c3ccccc3)nc2cc1OC`: the inhibition came out at 97.8%.
The value for `C[C@@H](NCc1cc(Br)cc2nc(O)c(O)nc12)P(=O)(O)O` was 7.12%; that for `CCCC(=O)Nc1ccc(OCC(O)CNC(C)C)c(C(C)=O)c1` (configuration not stated) was -5.99%; that for `CC(C)COc1ccc(CNC(=O)N(Cc2ccc(F)cc2)C2CCN(C)CC2)cc1` was -8.99%.
For `Cc1cc(-c2nc3cc(F)ccc3s2)ccc1NC(=O)[C@@H](N)CCCCN`, the inhibition worked out at 28.4%.
As to `c1ccc(COCCCc2c[nH]cn2)cc1`, the inhibition is 20.5%.
In the case of `COc1cc(N2CCC(N3CCN(C)CC3)CC2)ccc1Nc1ncc(Cl)c(Nc2ccccc2S(=O)(=O)C(C)C)n1`, the inhibition was 17.9%.
Regarding `Cc1ccc(-c2cn3c4c(sc3n2)CCCC4)cc1`, the inhibition is 98%.
As for `NC(=O)C1=CN([C@@H]2O[C@H](COP(=O)(O)OP(=O)(O)OC[C@H]3O[C@@H](n4cnc5c(N)ncnc54)[C@H](OP(=O)(O)O)[C@@H]3O)[C@@H](O)[C@H]2O)C=CC1`, the inhibition is 28.1%.
As for `CC[C@@H]1CN2C(=O)N(C)c3nc(-c4ccccc4)[nH]c3C2=N1`, the inhibition was -3.85%.
With `Cc1ccc(S(=O)(=O)NC2c3ccccc3Oc3ccccc32)cc1`, the inhibition was found to be 0.27%.
For the compound `CC1OC1P(=O)(O)O` (configuration not stated), the inhibition was determined as -9.26%.
On to `O=C(O)c1ccc(CN2CCC(CN[C@@H]3C[C@H]3c3ccccc3)CC2)cc1`, for which the inhibition was determined as 59.3%.
`COc1cccc(-c2ccc(NC(=O)C3=C(C(=O)O)CCC3)c(F)c2)c1`: the inhibition is 43.2%.
The value for `CCc1cnc(N2CCC(c3nc(COc4ccc(-n5cnnn5)cc4)cs3)CC2)nc1` was 14.7%.
Consider `Oc1cc(O)c2c(c1)O[C@H](c1ccc(O)c(O)c1)[C@H](O)[C@H]2c1c(O)cc(O)c2c1O[C@H](c1ccc(O)c(O)c1)[C@H](O)C2`, for which the inhibition came out at 11%.
As for `Cc1csc(NC(=O)CSc2ccc(-c3ccccc3)nn2)n1`, the inhibition came out at 31.4%.
